The record followed here is PubChem BioAssay AID2148 (The Scripps Research Institute Molecular Screening Center, 2009).

Among all 2,400 compounds or so, about 1,500 (62%) were called active. The set was probably picked from earlier hits. The list is a sample of the results. Unmarked numbers belong to inactive results. Cut-off read from the data, not from the text of the source: active = inhibition above about 22%; inactive = the rest.

The target in the assay is Melanin-concentrating hormone receptor 1 (Homo sapiens) (UniProt Q99705). Briefly: MCHR1 antagonists in cells, counter-screen for GPR7 antagonist project, cell-based, fluorescence, human (AID 2148).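 Note: 0% = vehicle with agonist and 100% = vehicle without agonist.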 To be noted: MCHR1-expressing cells, fluorescence antagonist assay; at 4.4 µM; active compounds read high.
Take `O=C(NCCCN1CCOCC1)c1ccc2c(c1)N(Cc1cccc(F)c1)C(=O)c1ccccc1S2`: the inhibition was 25.3% (active).

Take `COc1ccc(C)cc1NC(=O)NCCCCc1ccccc1`: the inhibition is 22.6% (active).

`CC1(C)CC(CNCCC(c2ccc(F)cc2)c2ccco2)CCO1` (centres undefined): the inhibition was 23.9% (active).

Regarding `Cc1cc2c(cc1C)N(Cc1ccccc1)C1=NCCCN12`, the inhibition is 9.03%.

In the case of `CS(=O)(=O)N(CC(O)Cn1c2ccccc2c2ccccc21)c1cccc2ccccc12` (centres undefined), the inhibition is 41.7% (active).

Regarding `O=C(Nc1ccc2c(c1)OCO2)C1CC(c2c(F)cccc2Cl)=NO1` (centres undefined), the inhibition was 2.22%.

Turning to `COc1ccc(CS(=O)/C(Cl)=C(/Cl)C(=O)Nc2ccc(OC)nc2)cc1` (centres undefined), the inhibition is 63.9% (active).

Regarding `CCC(C(=O)Nc1ccc(C(C)C)cc1)c1ccccc1` (centres undefined), the inhibition was 95.6% (active).

Regarding `CN(c1ccccc1)S(=O)(=O)c1ccc(C(=O)NCCc2ccccc2)cc1`, the inhibition is 11.5%.

Take `COc1ccccc1Oc1ccc(S(=O)(=O)Nc2cccnc2)cc1`: the inhibition was 39.9% (active).

Turning to `Cc1c(CCO)c(=O)n(-c2ccccc2)n1S(=O)(=O)c1ccc(F)cc1`, the inhibition was -12.3%.

Regarding `CN(C)CCCN(C(=O)c1ccc(S(=O)(=O)N2CCCCCC2)cc1)c1nc2ccc(Br)cc2s1`, the inhibition was 71.8% (active).

In the case of `O=C(CCc1ccccc1)Nc1ccc(NC(=O)C2CC2)nc1`, the inhibition is 4.99%.

In the case of `O=C(NCCNc1ccc([N+](=O)[O-])cc1Cl)c1ccccc1F`, the inhibition is 35.2% (active).

`O=C(Nc1ccc2ccccc2c1)Nc1ccc2snnc2c1`: the inhibition was 61.5% (active).

Take `O=C(COc1ccccc1)NCc1ccc2c(c1)OCO2`: the inhibition was 1.89%.

Regarding `COCCCNC(=S)N1CCN(c2nc(-c3cccc(OC)c3)cs2)CC1`, the inhibition is 51.1% (active).

For `COc1cc(OC)cc(C(=O)N[C@H](C(=O)OCC(=O)NC(C)c2ccccc2)C(C)C)c1` (some centres undefined), the inhibition was 65% (active).

Turning to `O=S(=O)(c1ccc(OCC(O)CN2CCN(c3ccccc3Cl)CC2)cc1)N1CCOCC1` (centres undefined), the inhibition is 38.9% (active).

For the compound `Cc1cc(Cl)ccc1OCCCC(=O)Nc1cccc(-n2cnnn2)c1`, the inhibition was 45.7% (active).

Turning to `O=C(Nc1nc(-c2ccc3c(c2)OCO3)cs1)c1ccncc1`, the inhibition is 67.8% (active).

In the case of `C=CCSc1nsc(NC(=O)Nc2cccc(C(C)=O)c2)n1`, the inhibition is 68.9% (active).

As for `Cn1c(=O)c([N+](=O)[O-])c(Oc2ccccc2)c2ccccc21`, the inhibition is 30.5% (active).

As for `Cc1ccccc1Nc1nnc(SCC(=O)c2cc3ccccc3o2)s1`, the inhibition was 10.6%.

As to `O=C(CCCN1CCc2[nH]c3ccc(F)cc3c2C1)c1ccc(F)cc1`, the inhibition is 44.6% (active).

`Cc1cccc(-c2nc3ccc(C(=O)NCCN4CCN(C)CC4)cc3nc2-c2cccc(C)c2)c1`: the inhibition was 34.7% (active).

`CCc1ccc(OCC2c3cc(OC)c(OC)cc3CCN2C(C)=O)cc1` (centres undefined): the inhibition is 29.6% (active).

With `CC(=O)Nc1ccc(S(=O)(=O)N(C)CC(=O)NCCC2=CCCCC2)cc1`, the inhibition was -1.52%.

Turning to `O=C(COc1ccc(S(=O)(=O)Nc2cccc(C(F)(F)F)c2)cc1)N1CCOCC1`, the inhibition was 28% (active).

For the compound `c1ccc(C2CNCc3c2ccc2ccccc32)cc1` (centres undefined), the inhibition was 73.3% (active).

Take `Cc1ccccc1NC(=S)NC(=O)Cc1ccc(Cl)cc1`: the inhibition was 65.3% (active).

`COc1cc(OC)c(-n2cc(-c3ccc(Cl)cc3)[nH]c2=O)cc1Cl`: the inhibition was 53.2% (active).

For the compound `CCOc1ncccc1C(=O)NCCc1ccc(OC)cc1`, the inhibition is 13.4%.

Turning to `CC1CN(C(=O)CCC(=O)NCCCN2CCC(Cc3ccccc3)CC2)c2cc(Cl)ccc2O1` (centres undefined), the inhibition was 49.6% (active).

On to `CCOc1ccc(Cn2nnc(C(=O)NCc3ccccc3)c2N)cc1`, for which the inhibition was 51.5% (active).

Take `CS(=O)(=O)Nc1cccc(C2=NN(S(=O)(=O)c3ccccc3)C(c3cccs3)C2)c1` (centres undefined): the inhibition is 25.9% (active).

`CC(=O)N1CCCc2cc(S(=O)(=O)N3CCCC(C(=O)N4CCN(c5cccc(Cl)c5)CC4)C3)ccc21` (centres undefined): the inhibition is 71.3% (active).

In the case of `CC(NCc1ccccc1OC1CCCC1)c1ccccc1` (centres undefined), the inhibition is 33% (active).

As for `COc1ccc(C2Nc3ccccc3C(=O)N2Cc2ccccc2)cc1Cn1nnc2ccccc21` (centres undefined), the inhibition is 32.1% (active).

For the compound `Clc1ccc(-c2cc(C3CCNCC3)[nH]n2)c(Cl)c1`, the inhibition is 35.6% (active).

As for `CCN(CC)CCOCCOc1ccc(Cl)c2ccccc12`, the inhibition is 19.4%.

On to `CCSc1nsc(NC(=O)Nc2cccc(C(C)=O)c2)n1`, for which the inhibition was 62% (active).

`COc1ccccc1N(C(=O)Cn1nnc2ccccc21)C(C(=O)NCc1ccco1)c1ccc(C)o1` (centres undefined): the inhibition was 25.9% (active).

With `Cc1ccc(CNC(=O)C2CCN(S(=O)(=O)c3ccc4nc5c(c(C(=O)O)c4c3)CC(C)CC5)CC2)cc1` (centres undefined), the inhibition is 10.8%.

On to `O=C(NCCCN1CCN(c2ccc(F)cc2)CC1)Nc1ccc([N+](=O)[O-])cc1`, for which the inhibition was 65.1% (active).

Take `Cc1ccc(S(=O)(=O)n2cnc3ccccc32)c(C)c1`: the inhibition was -5.48%.

As to `OC(CNCC1CCCO1)Cn1c2ccc(Br)cc2c2cc(Br)ccc21` (centres undefined), the inhibition was 81.1% (active).

As for `COc1ccc([N+](=O)[O-])cc1N(CC(O)CN(CC(C)C)CC(C)C)S(=O)(=O)c1ccc(C)cc1` (centres undefined), the inhibition was 66% (active).

Take `CN(C)S(=O)(=O)N1CCC(Oc2cccc(C(=O)NCCCC3CCCC3)c2)CC1`: the inhibition was 90.4% (active).

With `Nc1nnc(SCC(=O)Nc2ccc3nc(SCC(=O)Nc4ccccc4)sc3c2)s1`, the inhibition was 81.6% (active).

As for `CC(C(=O)N1CCN(c2ccccc2F)CC1)c1ccc([N+](=O)[O-])cc1` (centres undefined), the inhibition was 27.9% (active).

Consider `O=[N+]([O-])/C=C/c1ccc2c(ccn2Cc2ccccc2)c1`, for which the inhibition is 104% (active).

For `COc1ccccc1CNC(=O)COc1ccc(C)nc1[N+](=O)[O-]`, the inhibition is -4%.

In the case of `N=c1n(CCc2ccccc2)c2ccccc2n1Cc1ccccc1F`, the inhibition is 53.5% (active).

For `Cc1ccccc1CN1C(=O)c2ccccc2Sc2ccc(C(=O)NCCCN3CCOCC3)cc21`, the inhibition is 17%.

Turning to `CCCOc1ccccc1C1CC(=O)Nc2cc3c(cc21)OCO3` (centres undefined), the inhibition is 51.8% (active).

Regarding `CN(C)CCCN(C(=O)c1ccc(S(=O)(=O)N2CCCc3ccccc32)cc1)c1nc2ccc(F)cc2s1`, the inhibition was 72.1% (active).

On to `Fc1ccc(-c2ccc(-c3nn4c(-c5ccco5)nnc4s3)o2)cc1`, for which the inhibition is 12.7%.

For the compound `CCn1c2ccc(F)cc2c2nnc(SCCN3CCOCC3)nc21`, the inhibition was -2.62%.
